Assay results as given in ChEMBL document CHEMBL1157539, “Thousands of chemical starting points for antimalarial lead identification” (Nature, 2010).

Legend:
Format in all cases: functional
Plasmodium falciparum [1] = test: GSK_TCMDC: Inhibition of Plasmodium falciparum 3D7 in whole red blood cells, using parasite LDH activity as an index of growth. Test compounds present at 2uM
Plasmodium falciparum [2] = test: GSK_TCMDC: Inhibition of Plasmodium falciparum Dd2 in whole red blood cells, using parasite LDH activity as an index of growth. Test compounds present at 2uM
HepG2 = test: GSK_TCMDC: Percent inhibition of human HepG2 cell line. Test compounds present at 10uM.

Compound | Inhibition (Plasmodium falciparum [1]) [%] | Inhibition (Plasmodium falciparum [2]) [%] | Inhibition (HepG2) [%]
CCN(CC)CCNc1ccnc2ccc3ccccc3c12 | 100 | 67 | 5
COc1ccc2nccc([C@@H](O)CN3CCC(NCCOc4cccc(C(F)(F)F)c4Cl)CC3)c2c1.O=C(O)C(=O)O | 100 | 98 | 13
Fc1cccc(COc2ccc(Nc3ncnc4sc(C#CCNC5CCCC5)cc34)cc2Cl)c1 | 100 | 78 | 3
Cc1cc(-c2cc3nc4c(c(O)n3n2)CCCC4)c(C)o1 | 94 | 82 | 4
O=C(c1ccccc1)N1CCC(CN2CCOC(c3ccccc3)(c3ccccc3)C2)CC1 | 94 | 95 | 14
C[C@H](NC(=O)c1c(CN2CCN(C(=O)C(C)(C)C)CC2)c(-c2cccs2)nc2ccccc12)C1CCCCC1 | 89 | 62 | 2
Cn1ccnc1CNC(=O)c1ccc(-c2cccc(-c3nc4cc(F)ccc4[nH]3)c2)cc1 | 96 | 8 | 8
CCCCCCN1CCCN(Cc2cccc(C(=O)Nc3ccc(C(C)(C)C)cc3)c2)CC1.O=C(O)C(F)(F)F | 93 | 23 | 41
CS(=O)(=O)c1ccc(CCNCc2ccc(-c3ccc(CN(C(=O)c4ccc(Cl)nc4)C4CCN(Cc5ccccc5)CC4)cc3)nc2)cc1.O=C(O)C(F)(F)F | 93 | 70 | 24
CCCCN1CCCN(Cc2cccc(NC(=O)c3ccc(-c4ccccc4)cc3)c2)CC1.O=C(O)C(F)(F)F | 92 | 8 | 19
Cc1ccnc(NC(c2ccc(Cl)c([N+](=O)[O-])c2)c2ccc3cccnc3c2O)c1 (stereo not drawn) | 89 | 57 | 47
Cc1ccc(NCC(=O)Nc2ccc(F)c(Cl)c2)cc1S(=O)(=O)N1CCOCC1 | 98 | 97 | 2
CCNc1cc(C(=O)N[C@@H](Cc2ccccc2)[C@H](O)CNCCc2ccccc2)cc(N2CCCC2=O)c1.O=C(O)C(F)(F)F | 92 | 46 | 0
O=C(Nc1cccc(CN2CCCN(Cc3ccsc3)CC2)c1)c1ccc(Cl)c(Cl)c1.O=C(O)C(F)(F)F | 98 | 20 | 36
Cl.OCCNc1nc(Nc2cccc(O)c2)nc2ccccc12 | 96 | 55 | 3
CC(=O)Oc1cc(OCc2ccccc2)c(OC(C)=O)c(OCc2ccccc2)c1 | 94 | 78 | 11
CN1CCN(c2cc3c(cc2Cl)CCN3C(=O)Cc2ccc(NC(=O)Nc3cccc4ccccc34)cc2)CC1 | 92 | 18 | 12
Cc1ccccc1C1CCN(C2CCC(NC(=O)/C=C/c3ccc4c(c3)OC(F)(F)O4)CC2)CC1 (stereo not drawn) | 100 | 39 | 75
Br.Cc1ccnc(Nc2nc(-c3ccccn3)cs2)c1 | 100 | 87 | 45
Cc1cc(-c2cccc(CNCCc3ccc(Cl)cc3)c2)cnc1N.Cl | 90 | 3 | 19
O=C(Nc1ccsc1)Nc1cccc(-c2cccc(-c3nc4cc(F)ccc4[nH]3)c2)c1 | 100 | 41 | 46

Compound | Inhibition (Plasmodium falciparum [1]) [%] | Inhibition (Plasmodium falciparum [2]) [%] | Inhibition (HepG2) [%]
O=C(Nc1ccc(SC(F)(F)F)cc1)Nc1ccc(Cl)c(Cl)c1 | 98 | 99 | 15
CCCCOC(=O)[C@H](CCC)NC(=O)c1ccc(NS(=O)(=O)c2ccc3nc(N)[nH]c(=O)c3c2)cc1 | 99 | 3 | 66
O=C(O)C(F)(F)F.O=S(=O)(NCCN1CCCC1)c1ccc(-c2ccccc2CNC2Cc3ccccc3C2)cc1 | 95 | 67 | 19
O=C(Nc1ccc(CN2CCOCC2)cc1)c1ccc(-c2ccc(Br)cc2)o1 | 92 | 0 | 3
Cc1cc(N)ncc1-c1ccc(NC(=O)Nc2cc(C(F)(F)F)ccc2F)cc1.O=C(O)C(F)(F)F | 100 | 23 | 15
Cc1ccc(NC(=O)Nc2ccccc2F)cc1-c1ccc(C(=O)Nc2ccncc2)cc1 | 99 | 54 | 36
NC1=NC2(CCCCC2)N(OCCCCCCCCNc2nc(N)nc(N)n2)C(N)=N1.O=C(O)C(F)(F)F | 96 | 99 | 44
O=C(O)C(F)(F)F.c1ccc(CCNCc2ccc(-c3cccc(CNc4ccc5ncccc5c4)c3)cc2)cc1 | 91 | 17 | 30
CC[C@H]1CN(C/C=C/c2ccc(OC)cc2)CC[C@H]1CCCc1ccnc2ccc(O)cc12 | 99 | 72 | 24
CCC(CO)NCC(O)Cn1c2ccc(Br)cc2c2cc(Br)ccc21 (stereo not drawn) | 100 | 87 | 18
Br.CCCc1cc(OCCCOc2ccccc2)ccc1OCCCON1C(=N)N=C(N)NC1(C)C | 94 | 96 | 68
Cc1cccc(C)c1OC(=O)C(C)C(O)C1(Sc2ccccc2)CCN(C)CC1 (stereo not drawn) | 98 | 92 | 23
O=C(Nc1cccc(OC2CCN(Cc3ccccc3)CC2)c1)c1ccc([N+](=O)[O-])cc1.O=C(O)C(F)(F)F | 100 | 2 | 6
Cc1cnc(Nc2cccnc2)nc1Nc1ccccc1C(=O)NC(C)C | 85 | 26 | 9
Cn1nccc1C(=O)NCCNCc1cccc(-c2ccc(-c3nc4ccccc4[nH]3)cc2)c1.O=C(O)C(F)(F)F | 100 | 98 | 19
Cc1cc(C(=O)CN2C(=O)NC3(CCCc4ccccc43)C2=O)c(C)n1Cc1ccc(F)cc1 (stereo not drawn) | 92 | 53 | 4
Cl.N=c1n(CCN2CCCC2)c2ccccc2n1CC(O)c1ccc(Cl)c(Cl)c1 (stereo not drawn) | 100 | 6 | 36
Cc1cc(-c2ccc(NC(=O)Nc3ccc4nccc(N5CCN(C)CC5)c4c3)cc2C)cc(C)n1.Cl | 100 | 76 | 0
FC(F)(F)c1cccc(CNC2CCN(CC3CCCCC3)CC2)c1.O=C(O)C(F)(F)F | 100 | 12 | 0
O=C(NCCc1ccc(Cl)c(Cl)c1)[C@@H]1CCCN1C(=O)c1ccc(O)c(-c2ccc(Cl)c(Cl)c2)c1 | 99 | 99 | 0
COc1c(CNCCCCCCNCc2cc(Cl)c3ccccc3c2OC)cc(Cl)c2ccccc12.CS(=O)(=O)O | 96 | 45 | 100

Compound | Inhibition (Plasmodium falciparum [1]) [%] | Inhibition (Plasmodium falciparum [2]) [%] | Inhibition (HepG2) [%]
CCNc1cc(C(=O)N[C@@H](Cc2ccccc2)[C@H](O)CNC23CC4CC(CC(C4)C2)C3)cc(N2CCCCS2(=O)=O)c1.Cl | 98 | 99 | 3
COc1c(C2CCN(CCCCNC(=O)c3ccc(-c4ccc(C(F)(F)F)cc4)c(C(=O)OC(C)C)c3)CC2)ccc2c1CCCC2 | 90 | 30 | 24
FC(F)(F)c1ccc2[nH]c(-c3ccc(-c4cccc(CNCc5cnn(-c6ccccc6)n5)c4)s3)nc2c1.O=C(O)C(F)(F)F | 100 | 91 | 38
Cc1cccc2nc(-c3ccc(-c4cccc(CNCC5CCCO5)c4)s3)[nH]c12.O=C(O)C(F)(F)F (stereo not drawn) | 93 | 11 | 26
CC1CCCCC1N(C)C1CCN(CCCNC(=O)C=Cc2ccccc2Cl)CC1 (stereo not drawn) | 100 | 14 | 30
COc1ccc2[nH]c(C)cc(=NN=Cc3cccc(Cl)c3)c2c1 | 100 | 100 | 13
CC(O)C(=O)O.CCOc1ccc2nc3cc(N)ccc3c(N)c2c1 | 98 | 70 | 8
Cc1cc(Br)cnc1CCCCNC1=NC(=O)CN1C | 95 | 26 | 63
O=C(O)C(F)(F)F.O=S(=O)(NCCN1CCCC1)c1ccc(-c2ccc(CNC3Cc4ccccc4C3)cc2)cc1F | 100 | 75 | 33
O=c1cc(NCCCNCc2[nH]c3cc(Cl)ccc3c2Cl)[nH]c2ccccc12 | 91 | 1 | 5
COc1ccc2c(c1)Nc1ccc(Cl)cc1C2N.O=S(=O)(O)O (stereo not drawn) | 100 | 99 | 16
CC(=O)Nc1ccc(CN(Cc2ccc(C)cc2)Cc2cccc(Oc3ccccc3)c2)cc1 | 84 | 87 | 34
FC(F)(F)c1ccc2[nH]c(-c3ccc(-c4cccc(CN5CCN(CCN6CCOCC6)CC5)c4)cc3)nc2c1.O=C(O)C(F)(F)F | 98 | 77 | 47
CCCCCCNc1cc(C)nc2ccc(OC)cc12.Cl | 100 | 94 | 19
COc1cccc2cc(C(=O)N[C@@H](CC(C)C)C(=O)NC3CC[C@@H](C)N(C(=O)Nc4ccncc4)CC3=O)oc12 (stereo partly drawn) | 95 | 90 | 7
c1ccc(Oc2ccc(Nc3ccnc4cc(-c5cccc(CNCCN6CCOCC6)c5)ccc34)cc2)cc1 | 100 | 98 | 12
Cc1cnc(C(=O)Nc2cccc(-c3csc(-c4nc5ccccc5[nH]4)c3)c2)cn1 | 98 | 80 | 31
ON=C1CCc2cc(-c3cc(-c4ccc(OC5CCNCC5)cc4)oc3-c3ccncc3)ccc21 | 100 | 99 | 34
COc1ccc2nccc([C@@H](O)CN3CCC(NCc4cc5cccc(OCc6ccccc6)c5[nH]4)CC3)c2c1 | 100 | 40 | 13
